# Source: PubChem BioAssay (NCI)
# Compounds without any hit were thinned out: in the full panel of roughly 79,000, 15% have a hit. Unmarked numbers belong to inactive results. Activity calls are given as the source filed them. Cut-off read from the data, not from the text of the source: active = growth inhibition above about 70%; inactive = the rest.
# How the values were obtained:
# [1] = NCI Yeast Anticancer Drug Screen. Data for the rad52 strain (AID 147);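 note: 0% = growth of vehicle-treated control cultures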; conditions: S. cerevisiae rad52 mutant growth inhibition, active compounds read high
# Outline: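 Compounds are applied to a genetically defined yeast strain lacking normal DNA damage repair, and inhibition of growth is expressed relative to cultures given vehicle only.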
# [2] = NCI Yeast Anticancer Drug Screen. Data for the wt1 strain (AID 149);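 note: 0% = growth of vehicle-treated wt1 cultures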; conditions: S. cerevisiae wt1 strain (SPY 50644) growth inhibition, active compounds read high
# Outline: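 Using yeast strain wt1, compound-induced growth inhibition was determined against vehicle-treated cultures.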
# [3] = NCI Yeast Anticancer Drug Screen. Data for the rad50EPP+ strain (AID 151);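 note: 0% = growth of vehicle-treated control cultures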; conditions: S. cerevisiae rad50 mutant strain, active compounds read high
# Outline: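 Compounds were applied to the rad50EPP+ yeast strain, which bears a defined DNA repair alteration, and growth inhibition was determined relative to vehicle-treated cultures.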
# [4] = NCI Yeast Anticancer Drug Screen. Data for the rad50 strain (AID 155);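 note: 0% = growth of vehicle-only cultures of the same strain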; conditions: S. cerevisiae rad50 strain growth inhibition, active compounds read high
# Outline: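 Relative growth inhibition (compound vs vehicle) was measured in yeast with a defined repair-gene alteration.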
# [5] = NCI Yeast Anticancer Drug Screen. Data for the mec2-1 strain (AID 157); conditions: S. cerevisiae mec2-1 strain, active compounds read high
# Outline: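 Strain: mec2-1 (DNA repair/cell cycle alteration). Compound exposure, then growth measured; inhibition expressed relative to vehicle.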
# [6] = NCI Yeast Anticancer Drug Screen. Data for the rad14 strain (AID 159);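 note: 0% = growth of vehicle-treated control cultures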; conditions: S. cerevisiae rad14 strain growth inhibition, active compounds read high
# Outline: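 Screen for anticancer potential: a yeast strain altered in DNA damage repair is grown with compound, and reduced growth is quantified against vehicle controls.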
# [7] = NCI Yeast Anticancer Drug Screen. Data for the sgs1 mgt1 strain (AID 161);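 note: 0% = growth of cultures given vehicle only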; conditions: S. cerevisiae sgs1 mgt1 strain, active compounds read high
# Outline: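 Mutant yeast exposed to compound; growth scored against vehicle-only wells.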
# [8] = NCI Yeast Anticancer Drug Screen. Data for the CLN2oe strain (AID 163);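 note: 0% = growth of vehicle-only control cultures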; conditions: S. cerevisiae CLN2oe strain, active compounds read high
# Outline: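 Growth of a genetically modified yeast strain is measured after compound exposure and compared with cultures given vehicle alone.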
# [9] = NCI Yeast Anticancer Drug Screen. Data for the cln2 rad14 strain (AID 165);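 note: 0% = growth equal to vehicle treated cultures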; conditions: S. cerevisiae cln2 rad14 strain, active compounds read high
# Outline: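 Compounds are applied to the cln2 rad14 yeast strain, and growth is then compared with that of vehicle-treated cultures to give inhibition.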
# [10] = NCI Yeast Anticancer Drug Screen. Data for the bub3 strain (AID 167); conditions: S. cerevisiae bub3 mutant strain, active compounds read high
# Outline: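 Screening used yeast with an engineered genetic alteration affecting cell cycle control. Compound-exposed cultures were compared with vehicle cultures, and reduced growth was taken as inhibition.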
# [11] = NCI Yeast Anticancer Drug Screen. Data for the wt2 strain (AID 169);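 note: 0% = growth of vehicle-treated yeast cultures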; conditions: S. cerevisiae wt2 strain growth inhibition, active compounds read high
# Outline: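 This strain belongs to a panel of yeast strains with defined genetic alterations in DNA damage repair or cell cycle control. Compounds are applied, and growth inhibition is measured against vehicle-treated cultures.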
# [12] = NCI Yeast Anticancer Drug Screen. Data for the mlh1 strain (AID 171);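 note: 0% = growth of vehicle-treated control cultures of the same strain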; conditions: S. cerevisiae mlh1 strain growth inhibition, active compounds read high
# Outline: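 Growth of the mutant yeast strain after compound exposure, expressed as inhibition relative to vehicle-only controls.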
# [13] = NCI Yeast Anticancer Drug Screen. Data for the sgs1 strain (AID 173);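 note: 0% = growth of vehicle-only control cultures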; conditions: S. cerevisiae sgs1 mutant, active compounds read high
# Outline: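 Growth of a yeast strain bearing a defined genetic alteration is measured after compound treatment. Inhibition is expressed relative to vehicle-only controls.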
# [14] = NCI Yeast Anticancer Drug Screen. Data for the mlh1 rad18 strain (AID 175); conditions: S. cerevisiae mlh1 rad18 strain growth inhibition, active compounds read high
# Outline: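 Read-out is yeast growth inhibition, calculated against vehicle-only controls. The compound was applied to a strain engineered with DNA damage repair alterations.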
# [15] = NCI Yeast Anticancer Drug Screen. Data for the rad18 strain (AID 177); conditions: S. cerevisiae rad18 mutant growth inhibition, active compounds read high
# Outline: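 Growth of the mutant yeast strain after compound exposure, normalised to vehicle-only cultures.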
# [16] = NCI Yeast Anticancer Drug Screen. Data for the mgt1 strain (AID 153); conditions: S. cerevisiae mgt1 mutant growth inhibition, active compounds read high
# Outline: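 Strain: mgt1 yeast, one of a set carrying defined DNA damage repair or cell cycle control alterations. Compound-treated growth compared with vehicle.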
# [17] = at 5.0 µM (retest, dose inferred, filed as 0.5)
# [18] = at 50.0 µM (retest, dose inferred, filed as 5.0)
smiles,measurement,setting,value
C[CH2][Sn]([CH2]C)([O]C(=O)C(N)Cc1ccccc1)[O]C(=O)C(N)Cc1ccccc1 (stereo not drawn),growth inhibition,[1]; at 1.2 µM,1%
same,growth inhibition,[1]; at 3.7 µM,-4%
same,growth inhibition,[1]; at 11.0 µM,2%
same,growth inhibition,[1]; at 33.0 µM,14%
same,growth inhibition,[1]; at 100.0 µM,52%
same,growth inhibition,[2]; at 1.2 µM,1%
same,growth inhibition,[2]; at 3.7 µM,1%
same,growth inhibition,[2]; at 11.0 µM,14%
same,growth inhibition,[2]; at 33.0 µM,19%
same,growth inhibition,[2]; at 100.0 µM,54%
same,growth inhibition,[3]; at 1.2 µM,-13%
same,growth inhibition,[3]; at 3.7 µM,-13%
same,growth inhibition,[3]; at 11.0 µM,9%
same,growth inhibition,[3]; at 33.0 µM,-28%
same,growth inhibition,[3]; at 100.0 µM,-11%
same,growth inhibition,[4]; at 1.2 µM,10%
same,growth inhibition,[4]; at 3.7 µM,3%
same,growth inhibition,[4]; [17],19%
same,growth inhibition,[4]; at 11.0 µM,14%
same,growth inhibition,[4]; at 33.0 µM,15%
same,growth inhibition,[4]; [18],20%
same,growth inhibition,[4]; at 50.0 µM,55.8%
same,growth inhibition,[4]; at 100.0 µM,54%
same,growth inhibition,[5]; at 1.2 µM,3%
same,growth inhibition,[5]; at 3.7 µM,3%
same,growth inhibition,[5]; [17],19%
same,growth inhibition,[5]; at 11.0 µM,0%
same,growth inhibition,[5]; at 33.0 µM,3%
same,growth inhibition,[5]; [18],36%
same,growth inhibition,[5]; at 50.0 µM,70.5% (active)
same,growth inhibition,[5]; at 100.0 µM,49%
same,growth inhibition,[6]; at 1.2 µM,-23%
same,growth inhibition,[6]; at 3.7 µM,-11%
same,growth inhibition,[6]; at 11.0 µM,-17%
same,growth inhibition,[6]; at 33.0 µM,-13%
same,growth inhibition,[6]; at 100.0 µM,7%
same,growth inhibition,[7]; [17],-21%
same,growth inhibition,[7]; [18],59%
same,growth inhibition,[7]; at 50.0 µM,16.1%
same,growth inhibition,[8]; at 1.2 µM,4%
same,growth inhibition,[8]; at 3.7 µM,-1%
same,growth inhibition,[8]; at 11.0 µM,10%
same,growth inhibition,[8]; at 33.0 µM,14%
same,growth inhibition,[8]; at 100.0 µM,36%
same,growth inhibition,[9]; [17],17%
same,growth inhibition,[9]; [18],76% (active)
same,growth inhibition,[9]; at 50.0 µM,61.1%
same,growth inhibition,[10]; at 1.2 µM,-23%
same,growth inhibition,[10]; at 3.7 µM,-25%
same,growth inhibition,[10]; [17],2%
same,growth inhibition,[10]; at 11.0 µM,-39%
same,growth inhibition,[10]; at 33.0 µM,-29%
same,growth inhibition,[10]; [18],74% (active)
same,growth inhibition,[10]; at 50.0 µM,47.7%
same,growth inhibition,[10]; at 100.0 µM,32%
same,growth inhibition,[11]; at 1.2 µM,-15%
same,growth inhibition,[11]; at 3.7 µM,-21%
same,growth inhibition,[11]; at 11.0 µM,-13%
same,growth inhibition,[11]; at 33.0 µM,-2%
same,growth inhibition,[11]; at 100.0 µM,78% (active)
same,growth inhibition,[12]; at 1.2 µM,6%
same,growth inhibition,[12]; at 3.7 µM,-2%
same,growth inhibition,[12]; at 11.0 µM,1%
same,growth inhibition,[12]; at 33.0 µM,23%
same,growth inhibition,[12]; at 100.0 µM,56%
same,growth inhibition,[13]; at 1.2 µM,-8%
same,growth inhibition,[13]; at 3.7 µM,7%
same,growth inhibition,[13]; at 11.0 µM,4%
same,growth inhibition,[13]; at 33.0 µM,0%
same,growth inhibition,[13]; at 100.0 µM,42%
same,growth inhibition,[14]; [17],17%
same,growth inhibition,[14]; [18],23%
same,growth inhibition,[14]; at 50.0 µM,-22.9%
same,growth inhibition,[15]; at 1.2 µM,3%
same,growth inhibition,[15]; at 3.7 µM,2%
same,growth inhibition,[15]; at 11.0 µM,6%
same,growth inhibition,[15]; at 33.0 µM,22%
same,growth inhibition,[15]; at 100.0 µM,65%
COc1ccc(C/C=N/Nc2ccc([N+](=O)[O-])cc2)cc1OC,growth inhibition,[1]; at 1.2 µM,8%
same,growth inhibition,[1]; at 3.7 µM,12%
same,growth inhibition,[1]; at 11.0 µM,18%
same,growth inhibition,[1]; at 33.0 µM,39%
same,growth inhibition,[1]; at 100.0 µM,42%
same,growth inhibition,[2]; at 1.2 µM,4%
same,growth inhibition,[2]; at 3.7 µM,2%
same,growth inhibition,[2]; at 11.0 µM,5%
same,growth inhibition,[2]; at 33.0 µM,-1%
same,growth inhibition,[2]; at 100.0 µM,2%
same,growth inhibition,[3]; at 1.2 µM,15%
same,growth inhibition,[3]; at 3.7 µM,29%
same,growth inhibition,[3]; at 11.0 µM,33%
same,growth inhibition,[3]; at 33.0 µM,35%
same,growth inhibition,[3]; at 100.0 µM,51%
same,growth inhibition,[16]; at 1.2 µM,2%
same,growth inhibition,[16]; at 3.7 µM,12%
same,growth inhibition,[16]; at 11.0 µM,9%
same,growth inhibition,[16]; at 33.0 µM,4%
same,growth inhibition,[16]; at 100.0 µM,23%
same,growth inhibition,[4]; at 1.2 µM,27%
same,growth inhibition,[4]; at 3.7 µM,36%
same,growth inhibition,[4]; [17],9%
same,growth inhibition,[4]; at 11.0 µM,28%
same,growth inhibition,[4]; at 33.0 µM,56%
same,growth inhibition,[4]; [18],97% (active)
same,growth inhibition,[4]; at 50.0 µM,98.1% (active)
same,growth inhibition,[4]; at 100.0 µM,66%
same,growth inhibition,[5]; at 1.2 µM,1%
same,growth inhibition,[5]; at 3.7 µM,3%
